The experiment addresses T1, Protein kinase C iota type (Homo sapiens) (UniProt P41743).
T1 sequence (whole entry): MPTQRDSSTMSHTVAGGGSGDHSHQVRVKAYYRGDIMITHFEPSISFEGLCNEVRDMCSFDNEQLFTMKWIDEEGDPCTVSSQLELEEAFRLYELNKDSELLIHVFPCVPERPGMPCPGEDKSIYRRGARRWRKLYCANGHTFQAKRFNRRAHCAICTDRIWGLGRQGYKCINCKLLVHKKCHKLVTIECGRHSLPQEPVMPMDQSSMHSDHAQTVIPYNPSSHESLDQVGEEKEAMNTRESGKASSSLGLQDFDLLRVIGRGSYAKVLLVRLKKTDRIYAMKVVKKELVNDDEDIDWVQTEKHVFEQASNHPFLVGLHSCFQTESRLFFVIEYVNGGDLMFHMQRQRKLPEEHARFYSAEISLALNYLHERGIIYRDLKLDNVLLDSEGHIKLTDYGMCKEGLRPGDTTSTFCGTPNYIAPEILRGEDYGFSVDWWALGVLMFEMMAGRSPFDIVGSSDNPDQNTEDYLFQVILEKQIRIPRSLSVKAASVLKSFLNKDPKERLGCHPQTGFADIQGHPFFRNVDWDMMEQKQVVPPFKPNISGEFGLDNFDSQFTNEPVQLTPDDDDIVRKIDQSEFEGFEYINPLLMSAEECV
To be noted: at 10 µM.
For the molecule `COc1ccc(CNc2nc(N(CCO)CCO)nc3c2ncn3C(C)C)cc1`, the residual activity (in general, the signal under treatment as a percentage of the control signal) stood at 108%. As for `O=Nc1c(-c2c(O)[nH]c3ccccc23)[nH]c2ccccc12`, the figure is 105%. For the molecule `O=c1c2ccccc2[nH]c(=S)n1CCN1CCC(=C(c2ccc(F)cc2)c2ccc(F)cc2)CC1`, the residual activity is 81%.

On to `c1ccc(-c2n[nH]cc2-c2ccnc3ccccc23)nc1`, for which the residual activity turned out to be 91%. Then `Cn1nc2c3c(cccc31)C(=O)c1ccccc1-2`, with 105%.

For `CC#CC(=O)Nc1cc2c(Nc3ccc(F)c(Cl)c3)ncnc2cn1`, the residual activity worked out at 106%. Then `CNc1cc2c(Nc3cccc(Br)c3)ncnc2cn1`, with 102%; and `NC(=O)c1ccc2[nH]c(-c3ccc(Oc4ccc(Cl)cc4)cc3)nc2c1`, with 96%; and `CCN(CC)CCCCN1c2ccccc2Oc2ccc(Cl)cc21`, with 89%.

As for `CN(C)c1ccc(/C=C2\C(=O)Nc3ccccc32)cc1`, the residual activity came out at 78%. As for `COc1cc2ncnc(N3CCN(C(=O)Nc4ccc(Oc5ccccc5)cc4)CC3)c2cc1OC`, the figure is 99%; as for `Oc1c2ccccc2c2c3c(cccc13)N=N2`, 107%. As for `CC(=O)c1ccc(N2CCOCC2)cc1O`, the residual activity was determined as 106%. As for `Oc1ccc(-c2nc(-c3ccc(F)cc3)c(-c3ccncc3)[nH]2)cc1`, the figure is 105%; as for `Cc1ccc(NC2=CC(=O)c3sc(C)nc3C2=O)cc1`, 103%. For `Cn1cc(/C=C2\C(=O)Nc3ccc(S(N)(=O)=O)cc32)c2ccccc21`, the residual activity came out at 87%. Then `CC(C)n1cnc2c(NCc3ccccc3)nc(NCCCO)nc21`, with 105%. `Cc1cncc2cccc(S(=O)(=O)N3CCCN(C(=O)CN)C[C@H]3C)c12`: the residual activity is 75%. For `Ic1cccc(CSc2nnc(-c3ccncc3)o2)c1`, the residual activity turned out to be 107%.

With `O=c1cc(-c2cccc3c2Sc2ccccc2S3)oc(N2CCOCC2)c1`, the residual activity turned out to be 102%. As for `Cc1nc2cc3nc(-c4cccs4)cnc3cc2n1C`, the figure is 99%; as for `O=C1c2ccccc2-[n+]2ccc3c([nH]c4ccccc43)c21`, 105%; as for `COc1cccc(-c2cc(=O)c3ccccc3o2)c1N`, 108%. As for `O=C1NC(=O)c2cc(Nc3ccc(F)cc3)c(Nc3ccc(F)cc3)cc21`, the figure is 106%.

For the molecule `Cc1nc(-c2ccccc2)c(-c2ccncc2)o1`, the residual activity amounted to 103%. As for `Cn1cnc2cc3c(Nc4cccc(Br)c4)ncnc3cc21`, the figure is 76%. Then `CC[n+]1c(/C=C/N(C)c2ccccc2)n(-c2ccccc2)c2ccc(-c3nc4ccccc4s3)cc21`, with 88%; and `N#C/C(=C(\N)Sc1ccc(N)cc1)c1ccccc1C(F)(F)F`, with 108%.

Regarding `COc1ccc(C(=O)Nc2sc3c(c2C(N)=O)CCCC3)cc1OC`, the residual activity turned out to be 107%. Then `CC(C)n1cnc2/c(=N/c3cccc(Cl)c3)nc(NCCO)[nH]c21`, with 103%; and `CO[C@H]1[C@@H](OC)C[C@H](C)[C@@H](OC)C2=CC(=O)C=C(NC(=O)/C(C)=C/C=C/[C@H](OC)[C@@H](OC(N)=O)/C(C)=C/[C@@H]1C)C2=O`, with 71%; and `O=C1NC(=O)/C(=C\c2ccc3nccnc3c2)S1`, with 88%. As for `Cc1ccc(S(=O)(=O)/C=C/C#N)cc1`, the residual activity amounted to 100%. Take `O=C1NC(=O)/C(=C/c2ccc3c(c2)OC(F)(F)O3)S1`: the residual activity was 80%. Take `CCOc1cc2ncnc(Nc3cccc(Br)c3)c2cc1OCC`: the residual activity came out at 95%.

Source of the values: ChEMBL document CHEMBL2218924, “A broad activity screen in support of a chemogenomic map for kinase signalling research and drug discovery” (Biochem J, 2013).
